# Hit rate of the full screen: of about 220,000 compounds, about 910 (0.41%) were called active.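 The calls were made as follows: active = primary inhibition above the hit cutoff, then over 50% inhibition at one or more dose response concentrations (cut at about 23% in these data, passing the limit was not always enough); inconclusive = conflicting primary data, or primary hits not chosen for dose response; inactive = low primary inhibition, or under 50% at every dose.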 Only a selection was taken, and actives are over-represented in it overall. Measured potencies and affinities stand elsewhere.
# Target: Aminopeptidase N (Plasmodium falciparum (isolate 3D7)) (UniProt O96935)
# Assay: P. falciparum M1AAP inhibitors, biochemical, fluorogenic H-Leu-NHMec substrate, 1536-well (AID 1445);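 also: plate controls were DMSO full reaction for no effect and no enzyme background for full effect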
# Settings: recombinant M1AAP, H-Leu-NHMec fluorogenic kinetic assay; at 30 µM, hits give high values unless noted
# Sequence of Aminopeptidase N (Plasmodium falciparum (isolate 3D7)) (O96935 whole entry, looked up): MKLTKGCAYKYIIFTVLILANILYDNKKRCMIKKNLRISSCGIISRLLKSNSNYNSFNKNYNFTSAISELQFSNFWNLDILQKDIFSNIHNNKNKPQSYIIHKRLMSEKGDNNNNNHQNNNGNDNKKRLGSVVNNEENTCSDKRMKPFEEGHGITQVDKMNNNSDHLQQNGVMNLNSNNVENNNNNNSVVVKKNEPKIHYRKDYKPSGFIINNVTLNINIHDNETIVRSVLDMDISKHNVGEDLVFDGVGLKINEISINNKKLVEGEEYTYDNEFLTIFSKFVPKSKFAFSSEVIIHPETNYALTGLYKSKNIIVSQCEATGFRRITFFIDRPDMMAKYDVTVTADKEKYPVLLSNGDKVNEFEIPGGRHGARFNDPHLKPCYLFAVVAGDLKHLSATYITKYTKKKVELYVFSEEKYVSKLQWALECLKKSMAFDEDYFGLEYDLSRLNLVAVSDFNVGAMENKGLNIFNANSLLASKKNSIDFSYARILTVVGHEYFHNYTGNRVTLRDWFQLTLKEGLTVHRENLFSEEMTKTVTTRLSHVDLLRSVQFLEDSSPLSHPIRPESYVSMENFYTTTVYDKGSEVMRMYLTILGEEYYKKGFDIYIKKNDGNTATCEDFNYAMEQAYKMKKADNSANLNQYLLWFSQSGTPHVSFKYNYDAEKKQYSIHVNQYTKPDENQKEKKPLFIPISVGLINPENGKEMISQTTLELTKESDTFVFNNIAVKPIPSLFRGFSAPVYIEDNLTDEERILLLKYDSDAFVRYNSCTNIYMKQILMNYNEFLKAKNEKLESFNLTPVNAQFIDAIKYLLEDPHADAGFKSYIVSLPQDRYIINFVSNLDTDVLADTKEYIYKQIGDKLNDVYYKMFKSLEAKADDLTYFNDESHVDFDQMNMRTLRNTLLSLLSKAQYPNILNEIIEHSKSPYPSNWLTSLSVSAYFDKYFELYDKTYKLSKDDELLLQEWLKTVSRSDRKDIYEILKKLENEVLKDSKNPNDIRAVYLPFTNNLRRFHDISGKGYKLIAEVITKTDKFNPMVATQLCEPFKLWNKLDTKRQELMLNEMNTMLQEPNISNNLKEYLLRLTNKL
row,Compound,inhibition
1,Cc1ccc(/C=N/NC(=O)c2cccs2)cc1[N+](=O)[O-],5.44% (inactive)
2,CCc1cc(=O)oc2cc(C)cc(OCc3nn[nH]n3)c12,9.2% (inactive)
3,CCCN1C(=O)/C(=C/c2c(NCCCOCC)nc3c(C)cccn3c2=O)SC1=S,-3.51% (inactive)
4,S=c1[nH]nc(-c2cccnc2)n1/N=C/C=C/c1ccccc1,10.4% (inactive)
5,Cc1cccc(N2C(N)=C(C#N)C(C#N)(C#N)C2c2ccccc2)c1 (configuration not stated),7.85% (inactive)
6,Cc1ccc(Cn2ccc(NC(=O)c3noc4c3CCc3ccccc3-4)n2)cc1,8.24% (inactive)
7,COc1ccc(-c2nc(C#N)c(NCCCN3CCOCC3)o2)cc1,27.7% (active)
8,CCOC(=O)N1CCN(C(=O)COc2cc(=O)n(CC)c3ccccc23)CC1,3.47% (inactive)
9,C/C(=N/OCO/N=C(\C)c1ccccc1F)c1ccccc1F,1.08% (inactive)
10,CC(C)(C)NC(=O)CN(C(=O)CS(=O)CC(=O)Nc1ccc(F)cc1)c1ccc(Cl)cc1 (configuration not stated),3.41% (inactive)
11,Cc1cccc(N(CC(=O)NC(C)(C)C)C(=O)CS(=O)CC(=O)Nc2ccc3c(c2)OCO3)c1 (configuration not stated),3.73% (inactive)
12,COc1cc2c(cc1OC)-c1cc(Nc3ccccc3)nc(=O)n1CC2,11.4% (inactive)
13,N#Cc1nc(Cc2cccc3ccccc23)oc1NCCCN1CCOCC1,6.12% (inactive)
14,Cc1ccc(SCCC(=O)Nc2ccccc2C(=O)N2CCOCC2)cc1,-3.27% (inactive)
15,Cc1c(N=Cc2nc3ccccc3n2C)c(=O)n(-c2ccccc2)n1C,27.3% (active)
16,CC1CCCCN1C(=O)c1cc2nc(-c3ccccc3)cc(-c3ccccc3)n2n1 (configuration not stated),2.04% (inactive)
17,Cc1ccc(C)c(CS(=O)(=O)c2cn(CC(=O)N3CCC(C)CC3)c3ccccc23)c1,9.18% (inactive)
18,COc1ccc2[nH]cc(CCN=C3SCC(=O)N3C)c2c1,-3.56% (inactive)
19,NC(=O)c1ccc(-n2nnnc2SCC(=O)Nc2ccc(N3CCOCC3)c(Cl)c2)cc1,-2.55% (inactive)
20,COc1ccc(NC(=O)CSc2c(C)n[nH]c2C)cc1,0.25% (inactive)
21,COc1cc([N+](=O)[O-])ccc1-c1ccc(/C=N/NC(=O)OC(C)(C)C)o1,3.22% (inactive)
22,CCOc1ccc(N(CC(=O)Nc2ccccc2C(=O)NCc2ccco2)S(C)(=O)=O)cc1,23.4% (active)
23,CO/N=C/C(=N\Nc1ccc(OC)cc1)C(=O)c1ccc(OC)cc1,12% (inactive)
24,COc1ccc(NC(=O)c2ccc3c(SCC(=O)O)c4c(nc3c2)CCCC4)cc1Cl,6.4% (inactive)
25,CC(/C=C1\SC(=S)N(C(C(=O)O)C(C)C)C1=O)=C\c1ccccc1 (configuration not stated),14% (inactive)
26,Oc1c(Br)cc2oc3c(c2c1CNCc1ccccc1)CCCC3,33.9% (active)
27,COc1ccc(OC)c(/C=C2\SC(=S)N(N3CCOCC3)C2=O)c1,6.71% (inactive)

# Source: PubChem BioAssay AID1445 (SRMLSC, 2008)
